From PubChem BioAssay (EPA / NIEHS)
Activity calls are given as the source filed them. How the source made its calls: active means hit-call score of the fitted dose curve at least 0.9, where 1 is the maximum; inactive means score below 0.9.

How the values were obtained:
[1] = biological target: Transcription factor E2F1 (Homo sapiens) (UniProt Q01094); test: ATG_E2F_CIS: Attagene CIS-FACTORIAL HepG2 Assay for human E2F Transcription Factor 1 (AID 2282935); details: HepG2 Attagene cis-reporter, E2F reporter RNA transcripts; actives raise or lower the signal
Transcription factor E2F1 (Homo sapiens), sequence (Q01094 whole entry, looked up): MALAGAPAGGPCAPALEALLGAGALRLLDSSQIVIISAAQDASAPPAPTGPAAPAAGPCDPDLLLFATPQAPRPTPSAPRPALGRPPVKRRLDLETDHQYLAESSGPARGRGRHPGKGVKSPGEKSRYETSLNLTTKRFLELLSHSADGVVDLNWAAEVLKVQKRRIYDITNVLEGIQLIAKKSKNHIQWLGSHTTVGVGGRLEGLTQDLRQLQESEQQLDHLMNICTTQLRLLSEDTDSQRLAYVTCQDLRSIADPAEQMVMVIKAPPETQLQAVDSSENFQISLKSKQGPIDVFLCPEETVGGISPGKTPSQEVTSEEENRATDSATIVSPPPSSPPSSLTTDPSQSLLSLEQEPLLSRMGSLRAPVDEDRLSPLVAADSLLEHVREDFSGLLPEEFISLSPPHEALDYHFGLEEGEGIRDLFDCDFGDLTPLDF
Procedure, shortened: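 Multiplexed cis-reporter assay: HepG2, transient transfection, 24 h dosing, mRNA quantitation by labeled RT-PCR and CE.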

[2] = ATG_E_Box_CIS: Attagene CIS-FACTORIAL HepG2 Assay for human Enhancer Box (E-box) (AID 2282936); details: HepG2 E-box cis-reporter transcription, actives raise or lower the signal
Procedure, shortened: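 Multiplexed CIS reporter system in transiently transfected HepG2 cells measures native transcription factor activity. Reporter RNA after 24 h exposure is profiled by RT-PCR-capillary electrophoresis.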

[3] = ATG_M_61_CIS: Attagene CIS-FACTORIAL HepG2 Assay for M61 Transcription Factor (Internal Marker) (AID 2282937); details: HepG2 Attagene CIS-FACTORIAL M61 internal marker reporter; actives raise or lower the signal
Procedure, shortened: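 Fluorescence from labelled cDNA fragments, separated by capillary electrophoresis, quantifies reporter induction. HepG2 cells bearing transiently transfected cis-promoter MRTUs were incubated with test chemical for 24 h; DMSO defined baseline for gain/loss fitting.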

[4] = ATG_M_19_CIS: Attagene CIS-FACTORIAL HepG2 Assay for M19 Transcription Factor (Internal Marker) (AID 2282939); details: HepG2 Attagene CIS-FACTORIAL M19 internal marker reporter; actives raise or lower the signal
Procedure, shortened: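 Transfect HepG2 with MRTU reporter library → dose chemical, 24 h → isolate total RNA, reverse-transcribe with oligo(dT) → PCR, 6-FAM label, HpaI cut (2 h, 37 C) → capillary electrophoresis. Bidirectional fit vs DMSO.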

[5] = ATG_ERE_CIS: Attagene CIS-FACTORIAL HepG2 Assay for Estrogen Response Element (ERE) (AID 2282940); details: HepG2 ERE cis-reporter, Attagene RNA transcript; actives raise or lower the signal
Procedure, shortened: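 Transient MRTU transfection of human HepG2; cis-element promoters; 24 h dosing; total RNA → RT (oligo dT) → PCR → 6-FAM primer extension → HpaI digest → CE fluorescence. Bidirectional fit, DMSO baseline.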

[6] = ATG_Ets_CIS: Attagene CIS-FACTORIAL HepG2 Assay for human Erythroblast Transformation Specific (ETS) (AID 2282941); details: HepG2 ETS cis-reporter transcription, actives raise or lower the signal
Procedure, shortened: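 Steps: transfect HepG2 with multiple reporter units; treat compound 24 h; isolate RNA, DNase-treat, reverse-transcribe; PCR-amplify, label with 6-FAM, digest with HpaI; separate by capillary electrophoresis. Activity fitted both directions versus DMSO.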

[7] = biological target: Hepatocyte nuclear factor 3-beta (Homo sapiens) (UniProt Q9Y261); test: ATG_FoxA2_CIS: Attagene CIS-FACTORIAL HepG2 Assay for human Forkhead box A2 (FOXA2) (AID 2282942); details: HepG2 cis-reporter transcription factor activity, 24 h; actives raise or lower the signal
Hepatocyte nuclear factor 3-beta (Homo sapiens), sequence (Q9Y261 whole entry, looked up): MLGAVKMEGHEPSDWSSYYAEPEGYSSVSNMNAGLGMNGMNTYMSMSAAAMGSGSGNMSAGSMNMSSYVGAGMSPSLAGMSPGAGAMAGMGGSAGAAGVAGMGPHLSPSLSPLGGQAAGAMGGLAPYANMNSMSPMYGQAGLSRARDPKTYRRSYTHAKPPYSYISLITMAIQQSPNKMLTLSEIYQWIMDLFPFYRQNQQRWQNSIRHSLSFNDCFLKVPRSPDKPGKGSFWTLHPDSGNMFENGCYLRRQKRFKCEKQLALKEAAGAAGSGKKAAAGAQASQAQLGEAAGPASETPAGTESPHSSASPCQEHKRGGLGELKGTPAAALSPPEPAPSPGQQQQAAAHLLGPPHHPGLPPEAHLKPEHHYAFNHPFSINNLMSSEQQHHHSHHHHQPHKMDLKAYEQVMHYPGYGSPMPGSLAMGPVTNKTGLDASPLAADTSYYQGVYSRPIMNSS
Procedure, shortened: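 In transiently transfected human HepG2 cells, promoter-driven reporter mRNA levels after 24 h chemical exposure are determined via RT-PCR with capillary electrophoresis. DMSO serves as baseline for bidirectional fitting.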

[8] = ATG_FoxO_CIS: Attagene CIS-FACTORIAL HepG2 Assay for human Forkhead box O (FoxO) (AID 2282943); details: HepG2 Attagene cis-reporter, FoxO element, mRNA; actives raise or lower the signal
Procedure, shortened: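 HepG2 cells transiently transfected with cis-promoter-driven multiple reporter transcription units; 24 h after chemical dosing, reporter mRNA quantified by RT-PCR, fluorescent primer extension, HpaI digestion and capillary electrophoresis. Bidirectional fitting versus DMSO baseline.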

[9] = ATG_GATA_CIS: Attagene CIS-FACTORIAL HepG2 Assay for human GATA Binding Protein (AID 2282944); details: HepG2 GATA cis-element reporter, Attagene multiplex mRNA; actives raise or lower the signal
Procedure, shortened: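 Transient MRTU transfection, HepG2, 24 h compound exposure. Total RNA → oligo(dT) RT → PCR → 6-FAM primer extension → HpaI cut → CE. Bidirectional fit vs DMSO.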

[10] = ATG_GLI_CIS: Attagene CIS-FACTORIAL HepG2 Assay for human Zinc Finger Protein GLI1 (AID 2282945); details: HepG2, Attagene cis-factorial reporter mRNA, GLI element; actives raise or lower the signal
Procedure, shortened: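 HepG2 cells transiently transfected with cis-promoter multiplexed reporter units report endogenous transcription factor activity. After 24 h chemical exposure, reporter mRNA was quantified by RT-PCR, 6-FAM labelling, HpaI digestion and capillary electrophoresis, with bidirectional fitting against DMSO.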

[11] = ATG_ISRE_CIS: Attagene CIS-FACTORIAL HepG2 Assay for human Interferon Regulatory Factor 1 (IRF1) binding to an Interferon-Stimulated Response Element (ISRE) (AID 2282948); details: HepG2 ISRE cis-reporter (Attagene), mRNA transcription readout; actives raise or lower the signal
Procedure, shortened: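 Transfected HepG2 (multiple reporter transcription units, cis elements) dosed 24 h. RNA → oligo(dT) RT → PCR → 6-FAM primer extension → HpaI → CE. DMSO = negative control/baseline.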

[12] = ATG_M_32_CIS: Attagene CIS-FACTORIAL HepG2 Assay for M32 Transcription Factor (Internal Marker) (AID 2282949); details: HepG2 Attagene cis-factorial M32 reporter, mRNA; actives raise or lower the signal;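 further: background control marker of the multiplexed CIS panel rather than a real target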
Procedure, shortened: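 HepG2 cells transiently transfected with multiplexed cis-regulated reporter units, dosed 24 h. Reporter mRNA quantified by RT-PCR, 6-FAM labelling, HpaI digestion and capillary electrophoresis; bidirectional fit vs DMSO.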

[13] = ATG_M_06_CIS: Attagene CIS-FACTORIAL HepG2 Assay for M06 Transcription Factor (Internal Marker) (AID 2282950); details: HepG2 Attagene CIS-FACTORIAL M06 internal marker reporter; actives raise or lower the signal
Procedure, shortened: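 Read-out is fluorescence of labelled reporter cDNA fragments resolved by capillary electrophoresis after RT-PCR. Cells: HepG2 carrying transfected cis-promoter reporter units, treated 24 h. Gain or loss of signal fitted relative to DMSO.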

[14] = biological target: Hypoxia-inducible factor 1-alpha (Homo sapiens) (UniProt Q16665); test: ATG_HIF1a_CIS: Attagene CIS-FACTORIAL HepG2 Assay for human Hypoxia Inducible Factor 1 (HIF1A) (AID 2282951); details: HepG2 Attagene cis-factorial HIF1a reporter transcription; actives raise or lower the signal
Hypoxia-inducible factor 1-alpha (Homo sapiens), sequence (Q16665 whole entry, looked up): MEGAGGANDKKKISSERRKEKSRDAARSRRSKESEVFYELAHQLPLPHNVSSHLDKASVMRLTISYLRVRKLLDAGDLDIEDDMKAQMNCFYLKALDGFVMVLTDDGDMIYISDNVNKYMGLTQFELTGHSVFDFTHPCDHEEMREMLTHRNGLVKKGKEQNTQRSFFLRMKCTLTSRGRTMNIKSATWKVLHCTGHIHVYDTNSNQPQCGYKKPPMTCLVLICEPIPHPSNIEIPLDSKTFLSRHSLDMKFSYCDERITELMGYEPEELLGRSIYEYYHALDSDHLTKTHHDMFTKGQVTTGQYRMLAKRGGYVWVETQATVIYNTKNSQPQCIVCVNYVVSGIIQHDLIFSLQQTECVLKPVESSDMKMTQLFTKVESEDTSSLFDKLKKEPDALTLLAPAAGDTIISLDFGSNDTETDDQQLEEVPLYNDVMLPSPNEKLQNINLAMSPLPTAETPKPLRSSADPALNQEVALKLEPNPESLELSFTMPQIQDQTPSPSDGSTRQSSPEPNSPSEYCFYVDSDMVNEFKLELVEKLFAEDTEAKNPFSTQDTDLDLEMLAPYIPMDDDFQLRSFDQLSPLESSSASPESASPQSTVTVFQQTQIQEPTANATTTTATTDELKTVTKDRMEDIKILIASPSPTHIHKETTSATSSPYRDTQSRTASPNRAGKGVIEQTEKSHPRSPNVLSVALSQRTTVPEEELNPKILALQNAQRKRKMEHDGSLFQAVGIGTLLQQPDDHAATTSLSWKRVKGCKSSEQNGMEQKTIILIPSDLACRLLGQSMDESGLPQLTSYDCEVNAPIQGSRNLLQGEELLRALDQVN
Procedure, shortened: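 In this multiplexed cell assay, HepG2 cells bearing transfected cis reporters are dosed for 24 h and reporter mRNA is read by RT-PCR plus capillary electrophoresis; signal increases and decreases are both scored against DMSO.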

[15] = biological target: Hepatocyte nuclear factor 6 (Homo sapiens) (UniProt Q9UBC0); test: ATG_HNF6_CIS: Attagene CIS-FACTORIAL HepG2 Assay for human Hepatocyte Nuclear Factor 6 (HNF6) (AID 2282952); details: HepG2 Attagene cis-factorial HNF6 reporter transcription; actives raise or lower the signal
Hepatocyte nuclear factor 6 (Homo sapiens), sequence (Q9UBC0 whole entry, looked up): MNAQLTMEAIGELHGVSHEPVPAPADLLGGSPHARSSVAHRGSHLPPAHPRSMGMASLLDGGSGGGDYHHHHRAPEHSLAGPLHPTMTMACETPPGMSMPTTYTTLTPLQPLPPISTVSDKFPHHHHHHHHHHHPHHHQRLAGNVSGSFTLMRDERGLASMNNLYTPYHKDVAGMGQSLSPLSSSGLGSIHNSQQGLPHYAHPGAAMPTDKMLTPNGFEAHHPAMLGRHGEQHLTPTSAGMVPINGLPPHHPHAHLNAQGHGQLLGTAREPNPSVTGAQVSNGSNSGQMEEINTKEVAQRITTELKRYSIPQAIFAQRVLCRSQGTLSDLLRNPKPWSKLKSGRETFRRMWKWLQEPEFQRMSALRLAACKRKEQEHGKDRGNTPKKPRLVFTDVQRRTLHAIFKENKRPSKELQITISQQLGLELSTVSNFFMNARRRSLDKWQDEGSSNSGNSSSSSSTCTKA
Procedure, shortened: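 HepG2, transient MRTU transfection (cis promoters); 24 h chemical exposure; total RNA → oligo(dT) RT → PCR → 6-FAM labelling → HpaI cut → CE; bidirectional fit vs DMSO.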

[16] = biological target: Heat shock factor protein 1 (Homo sapiens) (UniProt Q00613); test: ATG_HSE_CIS: Attagene CIS-FACTORIAL HepG2 Assay for human Heat Shock Transcription Factor 1 (HSE) (AID 2282953); details: HepG2 HSE cis-reporter, Attagene RNA transcription; actives raise or lower the signal
Heat shock factor protein 1 (Homo sapiens), sequence (Q00613 whole entry, looked up): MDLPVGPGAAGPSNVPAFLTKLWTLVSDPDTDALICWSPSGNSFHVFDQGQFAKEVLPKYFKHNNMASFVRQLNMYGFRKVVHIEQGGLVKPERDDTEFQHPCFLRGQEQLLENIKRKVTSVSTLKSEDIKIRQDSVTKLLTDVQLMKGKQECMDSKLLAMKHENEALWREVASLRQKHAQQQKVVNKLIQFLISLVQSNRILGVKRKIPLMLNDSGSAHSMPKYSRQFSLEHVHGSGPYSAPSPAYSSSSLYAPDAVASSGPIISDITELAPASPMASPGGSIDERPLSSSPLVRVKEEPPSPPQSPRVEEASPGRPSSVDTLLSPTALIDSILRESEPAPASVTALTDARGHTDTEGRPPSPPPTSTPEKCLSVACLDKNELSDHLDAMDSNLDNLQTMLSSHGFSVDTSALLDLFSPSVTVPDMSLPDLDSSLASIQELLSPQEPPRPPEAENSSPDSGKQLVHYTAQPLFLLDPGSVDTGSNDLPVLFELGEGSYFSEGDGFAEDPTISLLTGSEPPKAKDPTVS
Procedure, shortened: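 HepG2, transient MRTU transfection, cis-promoter reporters (endogenous TF activity). 24 h compound. RNA → oligo(dT) RT → PCR → 6-FAM primer extension → HpaI cut → CE. Bidirectional fit vs DMSO.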

[17] = ATG_MRE_CIS: Attagene CIS-FACTORIAL HepG2 Assay for human Metal Responsive Element (MRE) (AID 2282954); details: HepG2 MRE cis-reporter transcription, Attagene multiplex; actives raise or lower the signal
Procedure, shortened: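 Step one: transfect HepG2 with cis-regulated reporter units. Step two: dose 24 h. Step three: isolate RNA, RT-PCR, 6-FAM label, HpaI digest, capillary electrophoresis. Fit bidirectionally to DMSO.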

[18] = biological target: Bile acid receptor (Homo sapiens) (UniProt Q96RI1); test: ATG_IR1_CIS: Attagene CIS-FACTORIAL HepG2 Assay for human Nuclear Receptor Subfamily 1 Group H Member 4 (NR1H4), IR1 submotif (AID 2282946); details: IR1 reporter transcription, actives raise or lower the signal
Bile acid receptor (Homo sapiens), sequence (Q96RI1 whole entry, looked up): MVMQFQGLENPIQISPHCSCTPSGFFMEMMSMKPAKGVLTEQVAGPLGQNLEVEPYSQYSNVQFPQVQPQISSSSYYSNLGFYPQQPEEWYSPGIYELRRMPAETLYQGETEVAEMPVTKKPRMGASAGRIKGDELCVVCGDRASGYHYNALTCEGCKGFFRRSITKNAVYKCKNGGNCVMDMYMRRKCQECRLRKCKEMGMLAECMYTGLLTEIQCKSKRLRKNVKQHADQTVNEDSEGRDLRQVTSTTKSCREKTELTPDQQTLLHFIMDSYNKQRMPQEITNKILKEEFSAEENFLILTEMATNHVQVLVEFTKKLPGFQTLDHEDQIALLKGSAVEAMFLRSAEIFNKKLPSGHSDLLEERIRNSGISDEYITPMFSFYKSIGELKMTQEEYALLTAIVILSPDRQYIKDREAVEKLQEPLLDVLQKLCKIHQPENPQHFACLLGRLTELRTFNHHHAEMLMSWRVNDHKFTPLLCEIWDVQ
Procedure, shortened: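 Transient MRTU transfection, HepG2; 24 h dosing; RNA → RT-PCR → 6-FAM primer extension → HpaI digest → capillary electrophoresis fluorescence. Gain/loss of signal fitted relative to DMSO.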

[19] = ATG_GRE_CIS: Attagene CIS-FACTORIAL HepG2 Assay for human Glucocorticoid Response Elements (GRE) (AID 2282947); details: HepG2 GRE cis-reporter, Attagene multiplex mRNA; actives raise or lower the signal
Procedure, shortened: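 Following 24 h chemical exposure of transiently transfected HepG2 cells, total RNA was reverse-transcribed and reporter cDNA amplified, fluorescently labelled and sized by capillary electrophoresis. Signal gain or loss was fitted relative to DMSO vehicle.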

[20] = ATG_EGR_CIS: Attagene CIS-FACTORIAL HepG2 Assay for human Early Growth Response 1 (EGR1) (AID 2282938); details: HepG2 Attagene CIS-FACTORIAL EGR reporter mRNA; actives raise or lower the signal
Procedure, shortened: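 Cell-based multiplex transcription assay: HepG2 carrying transfected cis-element reporter units, 24 h chemical treatment. Fluorescence from capillary electrophoresis of RT-PCR products gives mRNA levels; fitting is bidirectional relative to DMSO.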

Measured: AC50

CCCCOCCOC(=O)COc1ccc(Cl)cc1Cl
not listed: [18] | [19] | [20]
inactive: all other assays above

COc1ccc(C(=O)/C(Br)=C\C(=O)O)cc1
active: [11] 57.2 µM | [14] 56.1 µM | [16] 174 µM
not listed: [17] | [20]
inactive: all other assays above

CC(C)=CCl
not listed: [20]
inactive: all other assays above

CCc1cccc(C)c1N
not listed: [17] | [18] | [20]
inactive: all other assays above

Cn1cccc1
not listed: [8] | [10]
inactive: all other assays above

C=CCNCC=C
active: [14] 28.3 µM
not listed: [10] | [16] | [17] | [20]
inactive: all other assays above

CC(=O)/C=C/C1C(C)=CCCC1(C)C (configuration not stated)
active: [5] 44.7 µM
not listed: [19] | [20]
inactive: all other assays above

O=C(O)c1cc(O)c2ccccc2c1O
active: [1] 59.1 µM | [2] 8.86 µM | [5] 0.513 µM | [6] 57.9 µM | [8] 52 µM | [10] 33.4 µM | [18] 33.4 µM | [19] 21.8 µM | [14] 48.9 µM
not listed: [20]
inactive: all other assays above
